According to PubChem BioAssay AID1347055 (National Center for Advancing Translational Sciences (NCATS), 2019):
The campaign covered roughly 54,000 compounds. About 120 (0.22%) were called active. Roughly 8% stayed inconclusive and do not appear here. Only a selection was taken, and actives are over-represented in it overall. A number with no mark means an inactive call. Calls follow the shape of the dose curve; as a rule, active = well fitted inhibition curve with a large enough effect; inconclusive = small, poorly fitted or top-dose-only effect, or effect the other way; inactive = flat fitted curve, though single readings scatter.

target: Fumarate hydratase, mitochondrial (Homo sapiens) (UniProt P07954); assay: Identification of activators of human fumarate hydratase by quantitative high-throughput screening; settings: FH coupled MDH/diaphorase resazurin fluorescence, 15 min; series mostly up to 79.9 µM; activity change, negative = inhibition: at the top concentration; also: the screen sought activators but most active calls are inhibition curves; nearly all actives have a fitted effect of over 45% in size
Excerpt: Fumarate hydratase (FH) is a metabolic enzyme that is part of the Krebs-cycle, and reversibly catalyzes the hydration of fumarate to malate. Mutations of the FH gene have been associated with fumarate hydratase deficiency (FHD), hereditary leiomyomatosis, renal cell cancer (HLRCC), and other diseases. Currently there are no high-quality small molecule probes for studying human fumarate hydratase. To address this, we developed a quantitative high throughput screening (qHTS) FH assay and screened a total of 57,037 compounds in dose-response. While no inhibitors of FH were confirmed, a series of phenyl-pyrrolo-pyrimidine-diones (12 compounds) were identified as activators of human fumarate hydratase. […] The binding of two compounds from the series to human fumarate hydratase was confirmed by microscale thermophoresis. The low hit rate in this screening campaign confirmed that FH is a "tough target" to modulate, and the small molecule activators of human fumarate hydratase reported here may serve as a starting point for further optimization and development into cellular probes of human FH and potential drug candidates.
For primary high-throughput screen, 3 ul of FH solution (containing 13.33nM human fumarate hydratase, 13.33IU/ml malic dehydrogenase, 0.2mM NAD, 0.067mg/ml diaphorase and 0.067mM resazurin in the assay buffer (50 mM Tris pH 8.0, 5 mM MgCl2, 0.01% Brij 3) was dispensed into each well in a black solid bottom 1536-well assay plate (Greiner Bio-One) using a BioRAPTR FRD dispenser (Beckman Coulter, Brea, CA). A 1536-well pintool dispenser outfitted with 20 nl pins (Wako Automation, San Diego, CA) was used to transfer 20 nL of DMSO-solubilized compound (Cherrypick plates) to each 1536-well assay plate. Each compound was screened at five concentrations: 15 nM, 151 nM, 1.5 uM, 15.4 uM, 76.9 uM. Following compound transfer, plates were incubated in room temperature for 10 minutes. 1 uL of substrate solution containing fumaric acid (160 uM) was dispensed via BioRAPTR FRD to initiate the reaction. Plates were immediately transferred to a ViewLux microplate imager (PerkinElmer, Waltham, MA), and any resulting resorufin fluorescence was measured (exitation/emission, 525/598 nm) at 0 and 15 minutes. The exposure time is 1 second. Fluorescence from each well was normalized using enzyme-free and DMSO-treated control wells on each plate, and changes in fluorescence (delta RFU) were calculated using the difference in fluorescent signal for each well at 15 minutes versus 0 minutes.
% is scaled to controls: 0 for no effect and ±100 for the full control effect; potency is read from the fitted curve at half-maximal effect.

Fumarate hydratase, mitochondrial (Homo sapiens), sequence (P07954 whole entry, looked up): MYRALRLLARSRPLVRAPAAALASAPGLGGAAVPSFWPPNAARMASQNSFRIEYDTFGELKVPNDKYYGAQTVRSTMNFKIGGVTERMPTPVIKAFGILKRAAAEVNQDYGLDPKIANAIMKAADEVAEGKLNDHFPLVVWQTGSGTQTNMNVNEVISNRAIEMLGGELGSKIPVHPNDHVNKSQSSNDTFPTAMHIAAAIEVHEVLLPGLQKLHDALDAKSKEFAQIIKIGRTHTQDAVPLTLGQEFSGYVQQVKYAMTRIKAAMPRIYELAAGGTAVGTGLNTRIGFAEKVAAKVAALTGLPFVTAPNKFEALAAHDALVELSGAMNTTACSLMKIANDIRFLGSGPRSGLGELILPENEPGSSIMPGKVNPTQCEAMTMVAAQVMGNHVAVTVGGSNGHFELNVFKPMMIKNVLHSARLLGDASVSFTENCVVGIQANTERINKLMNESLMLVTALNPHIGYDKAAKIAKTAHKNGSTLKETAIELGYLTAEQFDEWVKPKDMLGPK

| SMILES | activity change, negative = inhibition | Potency |
| --- | --- | --- |
| CC(=O)/C=C/C1C(C)CC(O[C@@H]2O[C@H](CO)[C@@H](O)[C@H](O)[C@H]2O)CC1(C)C (some centres undefined) | -0.219% [at 53.3 µM] | – |
| CCOc1cccc2c1N[C@@H](c1ccc(C(=O)O)cc1)[C@H]1CC=C[C@@H]21 | – | 28.2 µM (active) |
| COc1ccc(OC)c(CNC(=O)c2c3c(nc4ccccc24)C(=O)N(C2CCCCC2)C3)c1 | -6.19% | – |
| CC(=O)N1c2ccc(S(=O)(=O)N3CCCCCC3)cc2CC1C(=O)NCc1ccccc1C (centres undefined) | 1.03% | – |
| Nc1nc2c(ncn2[C@@H]2O[C@@H]3COP(=O)(O)O[C@H]3[C@H]2O)c(=O)[nH]1 | -2.31% | – |
| CC1(O)CC(O)C2(O)C=COC(O[C@@H]3O[C@H](CO)[C@@H](O)[C@H](O)[C@H]3O)C12 (some centres undefined) | 1.62% [at 53.3 µM] | – |
| CN1CCCC1Cc1c[nH]c2ccc(CCS(=O)(=O)c3ccccc3)cc12 (centres undefined) | -2.48% | – |
| Clc1ccc(CSc2nncn3c2cc2occc23)cc1 | -10.1% | – |
| O=C(OC1CN2CCC1CC2)N1CCc2ccccc2C1c1ccccc1 (centres undefined) | 2.64% | – |
| CC(=O)[C@@H]1C[C@H](C(C)(C)O[C@@H]2O[C@H](CO)[C@@H](O)[C@H](O)[C@H]2O)CC[C@@]2(CO)OC(=O)C[C@@H]12 | 7.44% [at 53.3 µM] | – |
| CN(C(=O)CSc1nc2ccc(NC(=O)COc3ccccc3)cc2s1)c1ccccc1 | -9.62% | – |
| C/C=C/C1=CC2=CC(=O)C(C)(O)C(OC(=O)c3c(C)cc(O)cc3O)C2CO1 (centres undefined) | -4.08% [at 53.3 µM] | – |
| COc1cccc(CNC(=O)c2ccc3c(Cl)c4c(nc3c2)CCCC4)c1 | -9.91% | – |
| CCC1OC(=O)C(C)CC(C)C(=O)/C(C)=C/C(C)C(=O)/C=C/C1(C)O (centres undefined) | 4.92% [at 53.3 µM] | – |
| CC/C=C\CC1C(=O)C=CC1(CCCCCCCC(=O)O)OC(C)=O (centres undefined) | -0.917% [at 53.3 µM] | – |
| CNC(=O)c1ccccc1Nc1nc(Nc2ccc3c(c2OC)CCC[C@@H](N2CCN(CCO)CC2)C3)ncc1Cl | -3.28% | – |
| Cc1nn(C(=O)c2c(F)cccc2F)c(C)c1S(=O)(=O)N1CCOCC1 | 3.28% | – |
| CCOc1ccc(NC(=O)CC2C(=O)N(c3cccc(OC)c3)C(=O)N2C2CCCCC2)cc1 (centres undefined) | -21.2% | – |
| COc1ccc(CCNc2ncnc3c2cnn3-c2ccc(C)cc2)cc1 | -5.98% | – |
| CC1(C)CC[C@]2(C(=O)O)CC[C@]3(C)C(=CCC4[C@@]5(C)C[C@H](O)[C@H](O[C@@H]6OC[C@H](O)[C@H](O)[C@H]6O)[C@@](C)(CO)C5CC[C@]43C)[C@@H]2C1 (some centres undefined) | 2.9% [at 20.6 µM] | – |
| O=C(CSc1nccn1C1CCCC1)Nc1cc(C(F)(F)F)ccc1Cl | -25.7% | – |
| C[C@H]1CC[C@@]2(OC1)O[C@H]1CC3C4CC[C@H]5C[C@@H](O)CC[C@]5(C)C4CC(=O)[C@]3(C)[C@H]1[C@@H]2C (some centres undefined) | -3.6% [at 53.3 µM] | – |

| SMILES | activity change, negative = inhibition | Potency |
| --- | --- | --- |
| COCCNS(=O)(=O)c1cc(-c2nn3c(C)nnc3c3ccccc23)ccc1C | -5.96% | – |
| O=C(N[C@H]1CCC[C@H](CO)C1)C1CCN(c2nc3cc(Cl)c(-c4ccc(Cl)cc4)cc3o2)CC1 | -10.4% | – |
| CSc1ccc(CCNC(=O)c2cc(C)nc3c2c(C)nn3-c2cccc(F)c2)cc1 | -4.49% | – |
| O=S(=O)(c1ccc(Cl)cc1)c1nnn2c1nc(NC1CCCC1)c1sccc12 | -1.98% | – |
| CCOc1ccc(-n2nc3ccc(NC(=O)c4ccc(OC)c(Cl)c4)cc3n2)cc1 | -6.48% | – |
| COc1ccc(-c2cn3c(n2)sc2cc(C(=O)Nc4ccccc4F)ccc23)cc1 | -11.3% | – |
| C[C@@H]1C[C@@H](O)[C@@]23CO[C@]2(CO)C[C@@H](O)CC3[C@@]12CC(c1ccoc1)OC2=O (some centres undefined) | -2.44% [at 53.3 µM] | – |
| CCc1ccc(CN(Cc2ccco2)C(=O)c2ccccc2Cl)cc1 | -25.2% | – |
| C/C=C/C=C/[C@@H]1O[C@](O)([C@H](CC)C(=O)NC/C=C/C=C(\C)[C@@H](OC)[C@@H](C)[C@@H]2O[C@H](/C=C/C=C/C=C(\C)C(=O)c3c(O)ccn(C)c3=O)[C@H](O)[C@@H]2O)[C@H](O)[C@H](O)C1(C)C | -9.63% [at 20.6 µM] | – |
| C/C=C(\C)C1C(C)=CC2CCC(OS(=O)(=O)O)C(C)C2C1/C=C/C=C/C(=O)O (centres undefined) | -1.4% [at 53.3 µM] | – |
| CCCN(CCC)CCCNC(=O)Cn1ncc2c3ccccc3n(Cc3ccccc3)c2c1=O | -13.9% | – |
| CC(O)COc1ccccc1 (centres undefined) | -10.1% [at 53.3 µM] | – |
| COc1cc(C(C)=O)c(OC)c2c1OC(C)(C)C=C2 | 0.675% | – |
| CCc1cc2c(cc3c(=O)n(CC(=O)NCCc4ccc(OC)c(OC)c4)ncn32)s1 | 1.09% | – |
| COc1cc(OC)c(NC(=O)c2ccc(Cc3cc4c(cc3C)C(C)(C)CCC4(C)C)o2)c(OC)c1 | -27.2% | – |
| CC1CN(C(=O)N2CCC(C(=O)NCc3ccco3)CC2)c2cc(Cl)ccc2O1 (centres undefined) | 2.28% | – |
| COc1ccccc1-c1c[nH]c2ncc(-c3cncc(C(=O)N(C)C)c3)cc12 | 3% | – |
| COC(=O)C1=CO[C@@H](O[C@@H]2O[C@H](CO)[C@@H](O)[C@H](O)[C@H]2O)[C@@H]2[C@@H](C(=O)O)CC[C@H]12 | 0.0483% [at 53.3 µM] | – |
| COc1ccccc1NC(=O)CSc1oc(-c2ccco2)nc1S(=O)(=O)c1ccc(Br)cc1 | -21.2% | – |
| CC(=O)c1ccc(NC(=O)CCc2nc(-c3ccc(C)cc3)no2)cc1 | -9.62% | – |
| O=C(COc1ccc(Cl)cc1)N(Cc1ccco1)Cc1ccco1 | -13.3% | – |
| COc1ccc(Cn2c(=O)n(-c3ccccc3C)c(=O)c3c4c(sc32)CN(C(C)=O)CC4)cc1 | -3.96% | – |
